Drawing on PubChem BioAssay AID602449 (Sanford-Burnham Center for Chemical Genomics, 2012), this text covers inhibition for 59 molecules.

Hit rate of the full screen: of about 360,000 compounds, about 5,000 (1.4%) were called active.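 How the source made its calls: active means inhibition of 50% or more, scaled per plate between neutral and stimulator controls; inactive means the rest.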 Many of the other results were omitted from the sample, so actives are more common in it than they were.

As a reminder, the inhibition is the drop in the measured response relative to a control, in per cent.

The assay in a line: mitochondrial permeability transition pore inhibitors, primary screen, biochemical, isolated mouse mitochondria, absorbance (AID 602449).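 Further: 0% = DMSO wells given calcium and 100% = 1 mM EGTA wells.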 Particulars: Ca2+ swelling absorbance, 30 min, at 10 µM, hits give high values.
As to `Cc1cccc(C(=O)OC(C)CN2CCN(C)CC2)c1` (centres undefined), the inhibition is -1.6% (inactive).
Take `COc1ccc(Cl)cc1NC(=O)COC(=O)C(CC(C)C)N1C(=O)C2CC=CCC2C1=O` (centres undefined): the inhibition is 1.6% (inactive).
For the molecule `CC1(C(=O)NS(=O)(=O)c2cccs2)CCN1C(=O)Cc1ccc(-c2ccccc2)cc1` (centres undefined), the inhibition is 1.6% (inactive).
Turning to `CCc1oc(-c2ccc(OC)cc2)c(C(=O)OCCCCCO)c1C(C)OCCO` (centres undefined), the inhibition is 0.2% (inactive).
For `O=C(O)c1cc(S(=O)(=O)NC2CCCc3ccccc32)ccc1O` (centres undefined), the inhibition is 0.3% (inactive).
With `O=C(Nc1cccc(S(=O)(=O)NC2=NCCC2)c1)c1ccc(F)cc1F` the figure was -0.6% (inactive); with `COc1ccc(C(=O)CSc2n[nH]c(N)n2)cc1`, -1% (inactive); with `Cc1cc(C)cc(OCC(=O)Nc2ccc(S(=O)(=O)Nc3ccccn3)cc2)c1`, 3.7% (inactive).
In the case of `Cc1ccc(-c2nc(COC(=O)c3c(C)noc3C)cs2)cc1`, the inhibition is 88.5% (active).
Take `S=C(NCc1ccc(Cl)cc1)NC1CCCCC1`: the inhibition was 67.6% (active).
Turning to `Cc1ccc(-n2ncc3c2CC(C)(C)CC3NC(=O)CCc2cnn(C)c2)cc1` (centres undefined), the inhibition is -0.7% (inactive).
With `CS(=O)(=O)N(CC(=O)Nc1ccc(F)cc1)C1CCCCC1` the figure was 1.1% (inactive).
On to `c1ccc2c(CSCc3nc4ccccc4[nH]3)cccc2c1`, for which the inhibition was 74.4% (active).
With `CCN1/C(=C\c2ccc3ccccc3[n+]2CC)Sc2cc(C)ccc21` the figure was 101% (active); with `CC(Nc1ccccc1)c1cccnc1` (centres undefined), -1.4% (inactive); with `COc1ccccc1NC(=O)C1=C(C)Nc2nc3ccccc3n2C1c1cccs1` (centres undefined), 0.9% (inactive).
As for `CCCC(C(=O)OCCN(CC)CC)(c1ccccc1)c1ccccc1`, the inhibition is 85.7% (active).
The figure for `CCc1ccccc1NC(=O)CN(C)C(=O)COc1ccc(C)nc1[N+](=O)[O-]` is 14.3% (inactive); for `CC(=O)N1CCC(C(=O)Nc2nc(-c3ccccc3)ns2)CC1` it is -2% (inactive); for `COC(=O)Cc1ccc(OCC(=O)Nc2ccc(OC(F)(F)F)cc2)cc1` it is 0.1% (inactive).
On to `Cc1nc2c(OCC(=O)C(C)(C)C)cccn2c1N(C)Cc1cccs1`, for which the inhibition is 2.6% (inactive).
For the molecule `COC(=O)c1ccccc1NC(=O)CN(Cc1ccc(Cl)cc1)S(C)(=O)=O`, the inhibition is 0.4% (inactive).
Consider `O=C(CN1C(=O)NC2(CCCCCCC2)C1=O)NCc1ccc(F)cc1`, for which the inhibition is -0.5% (inactive).
In the case of `CC(C)c1nc2oc3c(N4CCN(C)CC4)ncnc3c2c2c1CCC2`, the inhibition is -0.5% (inactive).
In the case of `COc1ccc(C)cc1S(=O)(=O)N(CC(=O)Nc1cccc([N+](=O)[O-])c1)c1ccc(C)cc1`, the inhibition was 0.7% (inactive).
Turning to `Cc1noc(C)c1S(=O)(=O)Nc1ccc(C(=O)N2CCN(c3ccc(F)cc3)CC2)cc1`, the inhibition was -2% (inactive).
On to `Cc1nc(Nc2ccccc2C)c2cnn(C)c2n1`, for which the inhibition is -0.2% (inactive).
With `Cc1ccn(CC(=O)NC2CCCN(Cc3ccccc3F)C2)n1` (centres undefined) the figure was 0.4% (inactive); with `Nc1nnc(SCC(=O)NCC(=O)Nc2ccc(F)c(F)c2F)s1`, -2.5% (inactive).
Regarding `CC(=O)OC(COc1ccc(F)cc1)Cn1cnc2ccccc21` (centres undefined), the inhibition was 0.4% (inactive).
Consider `CSc1ncccc1C(=O)Nc1nc2ccc(F)cc2s1`, for which the inhibition was 5.6% (inactive).
As to `CCCCn1c(N)c(N(CC(C)C)C(=O)c2ccc(Br)o2)c(=O)[nH]c1=O`, the inhibition is -1.5% (inactive).
Regarding `O=C(Nc1nnc(SCc2c(Cl)cccc2Cl)s1)c1cccc([N+](=O)[O-])c1`, the inhibition is 91.5% (active).
With `CCc1nc2c(OCc3ccccc3)cccn2c1N(C)C(=O)c1ccco1`, the inhibition was 0% (inactive).
Regarding `COc1cc(NC(=S)NCc2ccco2)c(OC)cc1Cl`, the inhibition is 1.7% (inactive).
As to `O=C(NNC(=S)NC1CCCCC1)c1ccccc1Cl`, the inhibition was 0.2% (inactive).
Turning to `CCc1cc2c(NC(Cc3ccccc3)C(=O)O)ncnc2s1` (centres undefined), the inhibition was 1.6% (inactive).
Turning to `Cc1cc(C)n2c(NCc3ccccc3)c(CC(C)C)nc2n1`, the inhibition is 0.4% (inactive).
`COc1ccccc1CSc1ncc(-c2ccc([N+](=O)[O-])cc2)[nH]1`: the inhibition is 24.2% (inactive).
With `O=[N+]([O-])c1cccc(C=NN=Cc2ccccc2O)c1` the figure was 2.1% (inactive); with `CC(C)(C)c1ccc(SCCc2ccncc2)cc1`, 105% (active); with `CCCCN1C(=O)C(CC(=O)NCc2cccs2)CC(C(=O)N2CCCCCC2)=C1C` (centres undefined), -0.8% (inactive).
`COc1ccc(Cn2c(=O)sc3ccccc32)cc1OC`: the inhibition was 72.6% (active).
Consider `N#Cc1cccc(Nc2c3c(nc4ccccc24)CCCC3)c1`, for which the inhibition is 6.5% (inactive).
With `Cc1noc(C)c1S(=O)(=O)Nc1cc(C(F)(F)F)ccc1N1CCOCC1`, the inhibition was 4.6% (inactive).
In the case of `O=C(/C=C/c1ccc(F)cc1)Nc1cccc(S(=O)(=O)Nc2cccc(C(F)(F)F)c2)c1`, the inhibition was 92.8% (active).
Consider `C=C(C)Cn1c(N2CCN(CC)CC2)nc2c1c(=O)[nH]c(=O)n2C`, for which the inhibition was -0.4% (inactive).
Turning to `O=C(CN1CCOCC1)N1CCCc2c1c(=O)oc1ccc(OCc3ccccc3)cc21`, the inhibition is 5.1% (inactive).
With `O=C(Nc1nc(-c2ccc3c(c2)OCO3)cs1)c1ccncc1`, the inhibition is 72.3% (active).
Take `COc1ccc(CNc2ncnc3ccccc23)cc1`: the inhibition is 70.5% (active).
In the case of `O=C(Nc1cccc(-c2cccc(Cl)c2)c1)C1CCN(C2CCC2)CC1`, the inhibition was 65.4% (active).
On to `COc1cc(C(=O)NNC(=O)CN2C(=O)NC3(CCCC3)C2=O)cc(OC)c1OC`, for which the inhibition is -0.8% (inactive).
For the molecule `CCCOc1ccc(Cc2c(Cl)nc(SC)nc2NC)cc1`, the inhibition is 95.3% (active).
In the case of `COc1ccc(NC(=O)CN(C)C(=O)Cc2coc3cc(C)c(C)cc23)cc1`, the inhibition was -0.3% (inactive).
With `Cc1cccc(NC(=S)Nc2ccc(Cl)c(Cl)c2)c1` the figure was 101% (active).
For the molecule `CC/C(=N\NC(=O)c1ccccc1Cl)c1ccc(Br)s1`, the inhibition is -0.9% (inactive).
On to `Cc1csc(NC(=O)CSc2nnc(-c3cccnc3)o2)n1`, for which the inhibition is -0.1% (inactive).
In the case of `CCc1noc(C)c1C(=O)Oc1ccc(N(C)S(=O)(=O)c2ccc(C)c(C)c2)cc1`, the inhibition is 0.2% (inactive).
For `Fc1ccc2nc(Nc3nc4c(s3)CCCC4)sc2c1`, the inhibition is 5.3% (inactive).
